# An excerpt weighted towards active compounds, which were near 27% of everything screened.
# CYP2C19 act: activators of human cytochrome P450 2C19; 96,000 tested, under 10 active; AID 1025; activation factor at 5 µM; recombinant CYP2C19, luciferin-H EGE luminescence; stronger effect = higher value; 0 = fully inhibited enzyme, 1 = untreated enzyme; P33261;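 active = activation factor of at least 2 at 5 µM in the primary screen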
# CYP2C19 inhib: human CYP2C19 inhibition; hit rate 21% among 96,000; AID 778; inhibition, % at 5 µM; CYP2C19 Supersomes, luciferin-H EGE luminescence, 30 min;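 active = CYP2C19 inhibition above a set limit at 5 µM in the primary screen, cut at about 50% in these data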
# CYP2C9 inhib: blocks human cytochrome P450 2C9; P11712; CYP2C9 Supersomes, luciferin-H conversion, luminescence; inhibition, % at 5 µM; hit rate 20% among 96,000;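 active = blocking of liver enzyme CYP2C9 beyond about 50% at 5 µM, limit read from the data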
# Target sequence (P11712 whole entry, looked up): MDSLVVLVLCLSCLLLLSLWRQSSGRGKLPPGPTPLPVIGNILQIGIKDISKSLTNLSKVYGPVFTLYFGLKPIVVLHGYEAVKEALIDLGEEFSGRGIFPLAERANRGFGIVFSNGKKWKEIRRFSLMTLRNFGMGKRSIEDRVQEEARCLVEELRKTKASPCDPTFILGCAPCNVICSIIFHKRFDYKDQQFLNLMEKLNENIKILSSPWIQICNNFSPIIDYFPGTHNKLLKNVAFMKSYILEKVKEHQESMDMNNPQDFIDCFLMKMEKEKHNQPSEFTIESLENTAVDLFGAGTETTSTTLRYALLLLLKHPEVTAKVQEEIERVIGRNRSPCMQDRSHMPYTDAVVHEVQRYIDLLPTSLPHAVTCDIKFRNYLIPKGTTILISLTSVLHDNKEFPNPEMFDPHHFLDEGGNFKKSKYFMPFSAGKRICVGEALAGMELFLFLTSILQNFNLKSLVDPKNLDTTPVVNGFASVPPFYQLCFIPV
# sEH act: increases human soluble epoxide hydrolase activity; P34913; purified human sEH enzymatic activity, activator screen; activation, % at 2 µM; hit rate 0.04% among 91,000; in the data active = activation above about 37%
# CYP2C9 activ: CYP2C9 (human) activation. P11712. recombinant CYP2C9, luciferin-H conversion, luminescence; stronger effect = higher value; factor 1 = untreated enzyme, 0 = blocked. activation factor at 5 µM. hit rate 1.4% among 96,000. AID 1024;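 active = activation factor of 2 or more for CYP2C9 at a 5 µM dose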
# sEH inhibitor: blocks human soluble epoxide hydrolase activity | P34913 | hit rate 0.34% among 91,000 | recombinant human sEH enzymatic activity assay | inhibition, % at 2 µM; in the data active = inhibition above about 80%
# A number is an active result; - = inactive; . = no result given.
SMILES,CYP2C19 act,CYP2C19 inhib,CYP2C9 inhib,sEH act,CYP2C9 activ,sEH inhibitor
Cc1ccc2c(c1)CCCN2C(=O)c1c(C)noc1C,-,-,-,-,-,-
O=C(CS(=O)(=O)Cc1ccccc1)N1CCN(c2cccc(C(F)(F)F)c2)CC1,-,57,-,-,-,-
COc1ccc2cc(CN(CC3CCCO3)S(=O)(=O)c3ccccc3Cl)c(=O)[nH]c2c1 (configuration not stated),-,58.1,98.9,-,-,-
CN1C(=O)CC(N2CCN(CC(=O)N3CCCC3)CC2)C1=O (configuration not stated),-,-,-,-,-,-
Cc1ccc(C(=O)Nc2onc(C)c2C#N)cc1,-,-,58,-,-,-
CCOC(=O)C1=C(CSc2nc(CC)c(C)cc2C#N)OC(N)=C(C#N)C1c1ccccc1 (configuration not stated),-,-,68.2,-,-,-
COc1ccccc1C(c1nnnn1C(C)(C)C)N1CCCCCC1 (configuration not stated),-,52,77,-,-,-
O=c1ccn(CCOc2ccc(Cl)cc2)c(=O)[nH]1,-,59,-,-,-,-
O=C(NCc1ccco1)c1cc(-c2ccccc2)on1,-,-,-,-,2.1,-
C/C(Cn1nnc([N+](=O)[O-])n1)=N\NC(=O)c1ccccc1,-,-,-,-,-,-
CN1c2ccccc2-c2nc3ccccc3n2C1c1ccncc1 (configuration not stated),-,96,95,-,-,-
CCC(=O)N1CCN(c2ccc(NC(=O)COc3ccccc3Cl)cc2)CC1,-,81,71,-,-,-
COc1ccc(NC(=O)CN(C2CCCCC2)S(C)(=O)=O)cc1Cl,-,-,-,-,-,-
O=c1[nH]c2cc(Cl)ccc2n1-c1ccccc1,-,50.1,-,-,-,-
COc1ccc(OC(=O)c2ccncc2)cc1,-,77,57,-,-,-
Fc1ccc2nc3[nH]c4ccccc4c3nc2c1,-,-,-,-,-,-
Cn1ccnc1SCC(=O)NC1CC1,-,-,-,-,-,-
CCCCOC(=O)Nc1ccc(N2CCCCC2)cc1,-,70,52,-,-,-
COc1ccc(CCNS(=O)(=O)c2cccc(C)c2)cc1OC,-,97.5,89.0,-,-,-
COc1ccc(C(C(=O)NC2CCCCC2)N(C(=O)c2cccs2)c2ccc3c(c2)OCO3)cc1 (configuration not stated),-,-,53,-,-,-
CCS(=O)(=O)N1Cc2ccccc2CC1C(=O)N1CCN(c2cccc(C)c2C)CC1 (configuration not stated),-,63.8,58.4,-,-,-
CC(C)CNC(=O)c1cc2nc(C3CC3)cc(C(F)(F)F)n2n1,.,.,.,-,.,-
COc1ccc(N2C(=O)CCC(C(=O)Nc3cccc(C)n3)C2c2ccc(OC)c(OC)c2)cc1 (configuration not stated),-,-,-,.,-,.
COc1ccc(N2C3=[N+](CC2(C)O)c2ccccc2CC3)cc1 (configuration not stated),-,-,-,-,-,-
O=C(O)CCc1nc(-c2ccccc2)no1,-,-,-,-,-,-
SMILES,CYP2C19 act,CYP2C19 inhib,CYP2C9 inhib,sEH act,CYP2C9 activ,sEH inhibitor
NC(=S)Nc1ccc(Oc2ccc(NC(N)=S)cc2)cc1,-,-,-,-,-,-
Cc1ccc(NC(=O)/C(=C\C=C\c2ccccc2)NC(=O)c2ccccc2)cc1,-,-,68,-,-,-
Cc1oc(-c2ccc(Cl)cc2)nc1CSCC(=O)NCCCN1CCOCC1,-,-,-,-,-,-
COc1cc(C2SCC(=O)N2CCCN(C)C)cc(OC)c1OC (configuration not stated),-,-,-,-,-,-
CSC1=C(C#N)C(c2ccc(Cl)cc2)C2=C(CC(C)(C)CC2=O)N1 (configuration not stated),-,-,65,.,-,.
Cc1ccc(-n2nnc3c(SCC(=O)N4CCN(c5ccccc5)CC4)ncnc32)cc1,.,.,.,-,.,-
CN(C)S(=O)(=O)c1ccc2c(c1)c(=O)c(C(=O)N1CCN(c3ccccn3)CC1)cn2C,-,-,-,-,-,-
C#CC[N+](C)(C)C(C#Cc1ccccc1)CC=C (configuration not stated),-,-,-,-,-,-
COc1ccc(-n2cnc3cc(NCc4cccs4)ccc32)cc1,-,-,-,-,-,-
Cc1occc1-c1nnc(SCC(=O)NCCc2ccccc2)n1C(C)c1ccccc1 (configuration not stated),-,-,84.4,.,-,.
Cc1cc(C)c(C#N)c(SCC(=O)c2cc(C)n(CCc3ccccc3)c2C)n1,-,82,85,-,-,-
CNC(=O)/C(C#N)=C/c1ccc(-c2ccc(OC)cc2[N+](=O)[O-])o1,-,-,-,-,-,-
CCN1C(=O)c2ccc(C(=O)NCc3ccccc3)cc2C1=O,-,-,-,-,-,-
CCC(CC)c1nnc(NC(=O)c2ccc3ccccc3n2)s1,.,.,.,-,.,-
O=C1c2ccccc2C(Nc2ccc3c(c2)OCO3)N1Cc1ccco1 (configuration not stated),.,.,.,-,.,-
COC(=O)c1ccc(-c2sc3nc(N4CCOCC4)c4c(c3c2N)CCCC4)o1,-,57.2,55.3,-,-,-
CCCn1nnnc1SCC(=O)N1CCCc2ccccc21,-,83,-,-,-,-
COC(=O)c1cc(NC(=O)Nc2ccccc2OC)cc(C(=O)OC)c1,-,-,-,-,-,-
COc1ccc(CN(C(=O)c2ccc(-c3ccccc3)[nH]2)C(C(=O)NCC2CCCO2)c2ccc(C)o2)cc1 (configuration not stated),-,58,-,-,-,-
COc1ccc(CCn2c(-c3ccco3)nc3ccccc3c2=O)cc1OC,-,95.4,-,-,-,-
Cc1cc(C(=O)CSc2nnnn2C)c(C)n1CCc1ccc(F)cc1,-,65,-,-,-,-
O=C(Cn1cc([N+](=O)[O-])cn1)Nc1ccn(Cc2c(F)c(F)c(F)c(F)c2F)n1,-,-,-,-,-,-
COC(=O)c1cccc(NC(=O)CSc2nc3cccnc3n2C)c1,-,68.0,58.6,.,-,.
Cc1cc2cc(CN(Cc3ccc4c(c3)OCO4)Cc3nnnn3C3CCCC3)c(=O)[nH]c2cc1C,-,-,-,-,-,-
CCCC1=C(C(=O)OCC)C(c2cccs2)C(C#N)=C(N)O1 (configuration not stated),-,79.1,66.6,-,-,-
SMILES,CYP2C19 act,CYP2C19 inhib,CYP2C9 inhib,sEH act,CYP2C9 activ,sEH inhibitor
C/C(N)=C(/C#N)C(=O)COC(=O)C1Cc2ccccc2CN1S(C)(=O)=O (configuration not stated),-,-,-,-,-,-
CCC(c1nc2ccccc2c(=O)n1CCN1CCOCC1)N1C(=O)c2ccccc2C1=O (configuration not stated),-,-,-,-,-,-
C=CCNc1ncnc2c1[nH]c1ccc(C)cc12,-,-,56,-,-,-
Cc1n[nH]c(C)c1S(=O)(=O)N1CCN(C(=O)c2ccco2)CC1,-,-,-,.,-,.
Cc1ccc(/C(O)=C2\C(=O)C(=O)N(CCCN(C)C)C2c2ccccn2)cc1 (configuration not stated),.,.,.,-,.,-
O=S(=O)(N[C@@H]1C[C@H]2CC[C@@H]1C2)c1cccs1,-,-,-,.,-,.
